What is called AC50 is the concentration giving half of the maximal activity seen.

This is an account of results in PubChem BioAssay (NCATS).

“And” between values parts separate entries of the source, which are not always exact repeats. Equal entries are not always repeated. Inconclusive results are not listed. A structure can be active in one record and inactive in another. For part of these data: Potency and affinity values are given separately. The source made the active and inactive calls. Unless noted, no rule for the calls is given here.

Test [1] in a line: qHTS assay for small molecule agonists of the antioxidant response element (ARE) signaling pathway measured by Nrf2-dependant transcriptional activity (AID 720636; active = well fitted curve in the direction sought with a large enough effect in the repeat runs; an effect the other way counts as inactive or inconclusive;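 also: HepG2 cells with an ARE-driven luciferase reporter; % of control where 0% means no effect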). A digest of the protocol:
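Cells: ARE-luc HepG2 with Nrf2-responsive luciferase. Medium contained 1% dialyzed FBS. Compound exposure lasted 16 hr at 37 C and 5% CO2, followed by ONE-Glo luciferase detection.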
A general note: Quantitative high-throughput screening tests each substance at several concentrations.

A short description of test [2]: qHTS assay for small molecule antagonists of the retinoid-related orphan receptor gamma (ROR-gamma) signaling pathway - cell viability counter screen (AID 720652; active = well fitted curve in the direction sought with a large enough effect in the repeat runs; an effect the other way counts as inactive or inconclusive;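 also: compound exposure lasted 16 hr before ATP read; % is scaled to controls: 0 for no effect and ±100 for the full control effect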). A digest of the protocol: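 Cytotoxicity counter screen: intracellular ATP (CellTiter-Glo luminescence) measured in the doxycycline-induced CHO RORE-luciferase reporter line after 16 hr compound exposure at 37 C, 5% CO2.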

The nature of test [3]: qHTS assay for small molecule agonists of the antioxidant response element (ARE) signaling pathway measured by Nrf2-dependant transcriptional activity - cell viability counter screen (AID 720653; active = well fitted curve in the direction sought with a large enough effect in the repeat runs; an effect the other way counts as inactive or inconclusive; also: potency is read from the fitted curve at half-maximal effect; as to max response: % is scaled to controls: 0 for no effect and ±100 for the full control effect). Conditions: ARE-bla HepG2 viability, CellTiter-Glo ATP luminescence, 16 h; max response: stronger effect = lower value. A digest of the protocol: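 Cytotoxicity counter screen: intracellular ATP quantified by CellTiter-Glo luminescence in the same ARE-bla HepG2 plates, after 16 h compound exposure and a 2 h beta-lactamase substrate step.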

In test [4] the target is T1, Hexokinase-4 (Homo sapiens) + Glucokinase regulatory protein (Homo sapiens) (UniProt P35557+Q14397). Nature of the test: qHTS assay for inhibitors of recombinant human GCK-GKRP interaction: ADP-Glo assay (AID 743206; active = well fitted curve in the direction sought with a large enough effect; an effect the other way counts as inactive or inconclusive;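 also: plate controls were DMSO plus enzyme for no effect and no enzyme for full effect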). A digest of the protocol:
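Pin-transferred compounds meet a 15 nM GST-GCK/15 nM FLAG-GKRP/2 uM S6P mix (dispense concentrations). ATP is then added to 0.4 mM final with 5 mM glucose, and the reaction runs 60 min at room temperature. ADP is quantified luminescently.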

In test [5] the target is T1, Hexokinase-4 (Homo sapiens) + Glucokinase regulatory protein (Homo sapiens). Briefly: qHTS assay for inhibitors of recombinant human GCK-GKRP interaction: HTRF assay (AID 743207; active = well fitted curve in the direction sought with a large enough effect; an effect the other way counts as inactive or inconclusive;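 also: 0% = DMSO with GCK present and -100% = DMSO wells lacking GCK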). In short, it runs like this: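 GST-GCK and FLAG-GKRP (5 nM each) were combined with 2 uM S6P in pH 7.1 Hepes/MgCl2/KCl/DTT buffer, then compound and anti-FLAG XL665/anti-GST K antibodies were added. After 60 min at room temperature, HTRF 665/615 nm emission was read.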

Test [6] is described as follows: qHTS Assay for Identifying Gametocytocidal Compounds (AID 743244; active = well fitted curve in the direction sought with a large enough effect; an effect the other way counts as inactive or inconclusive;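 also: % is scaled to controls: 0 for no effect and ±100 for the full control effect; actives lower the fluorescent signal which means gametocytes are killed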). Conditions: P. falciparum 3D7 stage III-V gametocytes, alamarBlue, 72 h; max response: stronger effect = lower value. A digest of the protocol: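 Viability read-out was resazurin reduction (alamarBlue, 24 h) measured at Ex 525/Em 598 nm. Beforehand, late-stage (III-V) 3D7 P. falciparum gametocytes at 20,000 cells/well were incubated with compound 72 h at 37C under 5% CO2.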

Test [7] is described as follows: qHTS assay for cell viability of HEK293 cells (AID 743288; active = well fitted curve in the direction sought with a large enough effect; an effect the other way counts as inactive or inconclusive; also: nearly all actives have a fitted effect of over 50% in size; also: potency is read from the fitted curve at half-maximal effect; as to max response: % is scaled to controls: 0 for no effect and ±100 for the full control effect). Conditions: ATP luminescence (CellTiter-Glo), 18 h; max response: stronger effect = lower value. A digest of the protocol: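 After 18 h compound exposure at 37 C, parental HEK293 cells (2,000/well) are lysed with CellTiter-Glo and luminescence is read following 30 min at room temperature.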
Test [8] is described as follows: qHTS profiling of the MIPE4 collection as inhibitors of Plasmodium falciparum (3D7) proliferation (AID 743344).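 Also: scaled between DMSO vehicle wells and 0.29 µM artemisinin as full inhibition.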 Conditions: P. falciparum 3D7 in erythrocytes, SYBR Green DNA fluorescence, 72 h; at 28.5 µM (top of the series) unless noted. In short, it runs like this:
(§1)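 Parasite DNA was quantified by SYBR Green I fluorescence (ex 485, em 535 nm) after overnight lysis in saponin/Triton buffer at room temperature. Cultures at 0.3% parasitemia and 2.5% hematocrit were first exposed to compound for 72 h at 37 C; signals were normalised to artemisinin (0.29 uM) and vehicle wells.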

A short description of test [9]: qHTS profiling of the MIPE4 collection as inhibitors of Plasmodium falciparum (DD2) proliferation (Rep 2) (AID 743346). Conditions: P. falciparum Dd2 in erythrocytes, SYBR Green DNA, 72 h; at 28.5 µM (top of the series) unless noted. A digest of the protocol:
as §1

The nature of test [10]: qHTS profiling of the MIPE4 collection as inhibitors of Plasmodium falciparum (HB3) proliferation (AID 743347).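 Also: plate controls were DMSO vehicle wells for no effect and artemisinin wells for full effect.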 Conditions: P. falciparum HB3 in erythrocytes, SYBR Green DNA, 72 h; at 28.5 µM (top of the series) unless noted. In short, it runs like this: as §1
The conditions of test [11]: Ebola virus entry assay, green fluorescence channel.
The conditions of test [12]: Ebola virus entry assay, blue channel fluorescence.
The conditions of test [13]: Ebola virus entry assay, ratio channel.
For efficacy in this document: 0% is about no effect.

T1 sequence (P35557 whole entry, looked up): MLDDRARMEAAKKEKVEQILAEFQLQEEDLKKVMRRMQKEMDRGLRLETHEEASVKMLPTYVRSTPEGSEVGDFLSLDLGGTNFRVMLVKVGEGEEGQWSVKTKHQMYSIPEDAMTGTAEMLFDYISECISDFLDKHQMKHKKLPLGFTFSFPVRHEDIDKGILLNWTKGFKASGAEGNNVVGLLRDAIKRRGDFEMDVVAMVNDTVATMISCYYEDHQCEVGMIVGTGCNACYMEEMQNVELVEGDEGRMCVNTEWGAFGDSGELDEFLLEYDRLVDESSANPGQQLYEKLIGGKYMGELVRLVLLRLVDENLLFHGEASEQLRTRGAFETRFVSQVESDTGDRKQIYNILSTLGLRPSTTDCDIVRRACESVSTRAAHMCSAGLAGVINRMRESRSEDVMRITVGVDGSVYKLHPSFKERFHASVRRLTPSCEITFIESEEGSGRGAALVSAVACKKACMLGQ
T1 sequence (Q14397 whole entry, looked up): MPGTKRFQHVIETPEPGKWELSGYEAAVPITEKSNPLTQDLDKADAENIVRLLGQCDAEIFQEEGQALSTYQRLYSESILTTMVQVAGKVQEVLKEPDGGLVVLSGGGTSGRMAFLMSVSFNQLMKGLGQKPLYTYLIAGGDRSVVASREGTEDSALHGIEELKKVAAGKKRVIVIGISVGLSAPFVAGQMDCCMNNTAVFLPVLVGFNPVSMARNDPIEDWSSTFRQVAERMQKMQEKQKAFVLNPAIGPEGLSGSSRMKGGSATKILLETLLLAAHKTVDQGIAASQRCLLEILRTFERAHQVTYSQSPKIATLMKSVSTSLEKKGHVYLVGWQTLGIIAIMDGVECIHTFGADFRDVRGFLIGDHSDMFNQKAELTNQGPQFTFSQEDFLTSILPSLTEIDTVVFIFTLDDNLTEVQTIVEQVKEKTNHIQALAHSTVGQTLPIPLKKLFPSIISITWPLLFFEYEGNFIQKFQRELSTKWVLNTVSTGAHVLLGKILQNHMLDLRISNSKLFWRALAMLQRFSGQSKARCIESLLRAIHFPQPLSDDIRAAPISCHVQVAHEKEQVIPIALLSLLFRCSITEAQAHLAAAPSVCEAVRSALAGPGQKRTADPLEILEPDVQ

As to `CNCC(O)c1ccc(O)cc1` (stereo not drawn), the Potency entry in test [1] and in test [2] was “inactive” in each case. Further, the values for the max response in test [3], in test [6] and in [7] were 12.1% (inactive), 28.1% (inactive) and -7.41% (inactive), respectively. For the same compound, the outcome in test [4], in test [5], in test [12] and in test [13] was inactive. This compound yielded a parasite growth, % of DMSO control in test [8] of 81.9%. The same compound had a parasite growth, % of control (lower = inhibition) in test [9] of 71%. In test [10], the growth, % of control was found to be 53.7%. Moreover, the efficacy in test [11] was -23.3% (inactive).

As to `C[C@@H]1CC(=O)NN=C1c1ccc(NN=C(C#N)C#N)cc1`, the efficacy in test [11] is -24% (inactive) and 20% (inactive). Besides, the call in test [12] and in [13] was inactive.

Regarding `COc1cc2c(N3CCN(C(=O)Nc4ccc(OC(C)C)cc4)CC3)ncnc2cc1OCCCN1CCCCC1`, the efficacy in test [11] is 52% (inactive). Moreover, the AC50 is 11.2 µM (active) in test [12] and 10 µM (active) in [13].

Regarding `CC(C)NCC(O)c1ccccc1Cl` (stereo not drawn), the efficacy in test [11] was 16.7% (inactive). For the same compound, the compound was called inactive in test [12] and in test [13].

Turning to `CC(C)(C)CC(C)(C)c1ccc(O)cc1`, in [1], the Potency entry was “inactive”. In addition, the max response in [3] is -9.38% (inactive); in [6] it was -7.21% (inactive) and 8.2% (inactive); in test [7], -15.6% (inactive). The efficacy in [11] was -38.7% (inactive). Moreover, the AC50 in [12] was 20 µM (active); in test [13], 17.8 µM (active) and 15.8 µM (active).

For `CC(C)C[C@H](NC(=O)[C@H](CCc1ccccc1)NC(=O)CN1CCOCC1)C(=O)N[C@@H](Cc1ccccc1)C(=O)N[C@@H](CC(C)C)C(=O)[C@@]1(C)CO1`, in test [11], the efficacy is -41% (inactive). Besides, the AC50 in test [12] was 0.316 µM (active); in [13], 0.708 µM (active).

With `CCCCCCC[N+](CC)(CC)CCCCc1ccc(Cl)cc1`, the efficacy in [11] was 30.3% (inactive). Moreover, the half-maximal activity concentration (AC50) in test [12] is 39.8 µM (active). For the same compound, the outcome in [13] was inactive.

On to `CCCCC(CC)CN=C(N)NC(N)=NCCCCCCN=C(N)NC(N)=NCC(CC)CCCC` (stereo not drawn), for which the efficacy in [11] is -201% (inactive). Also, in [12], the AC50 is 11.2 µM (active). For the same compound, the result in [13] was inactive.

In the case of `NCC(O)c1ccc(O)cc1` (stereo not drawn), the Potency entry in test [1] and in test [2] was “inactive” in each case. The max response was -9.13% (inactive) in test [3]; 3.16% (inactive) and 11.7% (inactive) in test [6]; 1.63% (inactive) in [7]. Moreover, the outcome in test [4], in [5], in [12] and in test [13] was inactive. In addition, in test [11], the efficacy is -25.6% (inactive).

In the case of `CCN1/C(=C/C=C/c2sc3ccccc3[n+]2CC)Sc2ccccc21`, in test [11], the efficacy was 26.7% (inactive). The result in [12] and in test [13] was inactive.

`CC(=O)SC[C@@H](C)C(=O)N1CCC[C@H]1C(=O)N[C@@H](Cc1ccccc1)C(=O)O`: the efficacy in test [11] is 13.4% (inactive). For the same compound, the compound was called inactive in test [12] and in [13].

Regarding `Oc1ccccc1-c1ccccc1`, the Potency entry in test [1] and in test [2] was “inactive” each time. Also, the Potency is 251 µM (active) in test [3] and 891 µM (active) in test [7]. Also, the max response in test [3] is -12.4% (inactive) and -2.58% (inactive) and -3.94% (inactive); in [7], -4.38% (inactive) and -13.9% (inactive) and 2.52% (inactive). Also, the efficacy in [11] is 11.7% (inactive). Moreover, the compound was called inactive in [12] and in test [13].
